The values below come from PubChem BioAssay (NCATS).

Assay [1] concerns the target Retinoic acid receptor RXR-alpha (Homo sapiens) (UniProt P19793). Put plainly: qHTS assay for small molecule antagonists of retinoid X receptor alpha signaling (AID 588546; active = well fitted inhibition curve with a large enough effect in the signal ratio, with a control signal flat, not every such curve was filed as active; the % refers to the signal ratio;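 note: cells stimulated with 9-cis-retinoic acid as agonist; % is set by controls: 0 for no effect and ±100 for the full control effect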). Conditions: HEK293T RXRa-UAS-bla, beta-lactamase ratio, antagonist mode. An outline of the steps:
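Beta-lactamase reporter inhibition, read as CCF4 fluorescence ratio (ex 405, em 460/530 nm) after 2 h at RT. HEK293T UAS-bla cells, 2500/well, were stimulated with 9-cis-RA at 500 or 100 nM final alongside test compound for 18 h at 37 C.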
A general note: qHTS replaces the single test concentration by a dilution series.

The target in assay [2] is Thyroid hormone receptor beta (Homo sapiens) (UniProt P10828). In words: qHTS assay for small molecule antagonists of thyroid hormone receptor beta signaling (AID 588547; active = well fitted inhibition curve with a large enough effect in the signal ratio, with a control signal flat, not every such curve was filed as active; the % refers to the signal ratio;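 note: cells stimulated with 0.4 nM T3 agonist during compound exposure; % is set by controls: 0 for no effect and ±100 for the full control effect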). Conditions: TR-UAS-bla HEK293, beta-lactamase ratio, antagonist mode, 18 h. An outline of the steps: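 Inhibition of T3-driven (0.4nM final) beta-lactamase reporter activity was measured over 0.59 nM to 92 uM compound after 18 h at 37 C. The cells were GripTite HEK293 TR-UAS-bla in charcoal/dextran-stripped serum, with CCF4 ratio read-out and IC50 from Hill fits.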
Chain of Thyroid hormone receptor beta (Homo sapiens) (P10828 whole entry, looked up): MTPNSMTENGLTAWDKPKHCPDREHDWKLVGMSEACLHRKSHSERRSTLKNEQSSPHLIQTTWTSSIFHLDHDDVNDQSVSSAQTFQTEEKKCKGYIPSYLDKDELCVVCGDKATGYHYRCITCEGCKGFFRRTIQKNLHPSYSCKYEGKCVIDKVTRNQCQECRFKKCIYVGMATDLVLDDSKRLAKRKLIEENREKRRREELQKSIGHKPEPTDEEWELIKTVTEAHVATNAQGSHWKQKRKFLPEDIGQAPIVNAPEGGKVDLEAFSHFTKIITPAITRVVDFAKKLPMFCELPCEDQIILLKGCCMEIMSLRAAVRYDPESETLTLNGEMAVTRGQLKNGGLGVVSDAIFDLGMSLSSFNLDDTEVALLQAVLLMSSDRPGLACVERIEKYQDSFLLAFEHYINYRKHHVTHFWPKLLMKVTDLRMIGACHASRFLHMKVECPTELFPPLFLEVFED

Assay [3] addresses Voltage-gated inwardly rectifying potassium channel KCNH2 (Homo sapiens) (UniProt Q12809). In words: qHTS Assay for Small Molecule Inhibitors of the Human hERG Channel Activity (AID 588834).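 Note: lower thallium flux fluorescence means stronger hERG block; nearly all actives have a fitted effect of over 50% in size.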 Note: potency is the fitted concentration of half-maximal effect. To be noted: U2OS BacMam hERG, FluxOR thallium flux fluorescence; series mostly up to 46.1 µM. In outline:
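Measured: FluxOR fluorescence after thallium stimulation in U2OS cells transduced with hERG by baculovirus. Compounds pre-incubated around 10 min; medium Opti-MEM with 2% FCS. AC50 from Hill equation.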

Assay [4] addresses Luciferin 4-monooxygenase (Photinus pyralis) (UniProt P08659). Put plainly: Biochemical firefly luciferase enzyme assay for NPC (AID 624030).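 Note: purified P. pyralis luciferase at 10 nM with luciferin and ATP substrate; 0% = DMSO and -100% = full luciferase inhibition by PTC124 control; nearly all actives have a fitted effect of over 70% in size.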 Conditions: purified P. pyralis luciferase, luminescence, 5 min; series mostly up to 58.6 µM. An outline of the steps:
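Direct inhibition of firefly luciferase enzyme (10 nM final, 50 mM Tris Acetate) assessed by luminescence within 5 minutes. Percent activity scaled between DMSO and PTC124 positive control, with concentration-effect curves classified by fit quality and response.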

Assay [5] can be described thus: S16 Schwann cell viability assay (CellTiter-Glo assay) (AID 624031).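 Note: cellular ATP luminescence as a viability measure; plate controls were DMSO-treated cells for no effect and cell-free wells for full effect; nearly all actives have a fitted effect of over 70% in size.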 To be noted: S16 rat Schwann cells viability, 24 h; series mostly up to 57.5 µM. In outline:
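This viability control uses native rat S16 Schwann cells grown in DMEM plus 10% FBS. After a 24 h compound treatment at 37 °C, CellTiter-Glo luminescence reports ATP content, scaled against DMSO-treated and cell-free wells.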
On the technique in general: In ATP-based viability assays light output follows the ATP content of the culture.

Assay [6] in a line: S16 Schwann cell PMP22 intronic element beta-lactamase assay (AID 624044; calls by dose curve;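 note: 0% = DMSO and -100% = potassium clavulanate positive control; nearly all actives have a fitted effect of over 15% in size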). Conditions: S16 rat Schwann cells, PMP22 element beta-lactamase FRET, 24 h; series mostly up to 38.3 µM. An outline of the steps:
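Rat S16 Schwann cells with beta-Lac driven by a PMP22 intronic element, compound-treated 24 h at 37 °C. LiveBLAzer FRET B/G read: 460 nm normalized to potassium clavulanate vs DMSO; 535 nm FRET as viability; concentration-effect curves classified.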

Values joined by “and” are separate entries in the source; they are usually repeats but may differ in a detail not shown here. Equal entries are not always repeated. Results filed as inconclusive are left out. Active and inactive are the calls of the source. Unless noted, calls come from the whole dose curve; as a rule, active = well fitted curve in the direction sought with a large enough effect; inconclusive = small, poorly fitted or top-dose-only effect, or another doubt; inactive = no such curve, though single readings can be large; an effect the other way counts as inactive or inconclusive.

Chain of Retinoic acid receptor RXR-alpha (Homo sapiens) (P19793 whole entry, looked up): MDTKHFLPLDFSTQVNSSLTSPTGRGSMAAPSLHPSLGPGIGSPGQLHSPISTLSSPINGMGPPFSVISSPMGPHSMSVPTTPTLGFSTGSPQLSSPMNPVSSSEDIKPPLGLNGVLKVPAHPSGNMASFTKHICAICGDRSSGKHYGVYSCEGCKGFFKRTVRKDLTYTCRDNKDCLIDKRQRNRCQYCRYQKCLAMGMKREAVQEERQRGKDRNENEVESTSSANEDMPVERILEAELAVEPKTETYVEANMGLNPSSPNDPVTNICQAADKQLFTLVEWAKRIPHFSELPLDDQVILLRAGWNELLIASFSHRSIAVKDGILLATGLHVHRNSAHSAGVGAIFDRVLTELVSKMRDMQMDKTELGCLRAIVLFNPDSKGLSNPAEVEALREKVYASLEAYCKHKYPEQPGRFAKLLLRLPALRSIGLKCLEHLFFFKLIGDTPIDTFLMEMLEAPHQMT
Chain of Luciferin 4-monooxygenase (Photinus pyralis) (P08659 whole entry, looked up): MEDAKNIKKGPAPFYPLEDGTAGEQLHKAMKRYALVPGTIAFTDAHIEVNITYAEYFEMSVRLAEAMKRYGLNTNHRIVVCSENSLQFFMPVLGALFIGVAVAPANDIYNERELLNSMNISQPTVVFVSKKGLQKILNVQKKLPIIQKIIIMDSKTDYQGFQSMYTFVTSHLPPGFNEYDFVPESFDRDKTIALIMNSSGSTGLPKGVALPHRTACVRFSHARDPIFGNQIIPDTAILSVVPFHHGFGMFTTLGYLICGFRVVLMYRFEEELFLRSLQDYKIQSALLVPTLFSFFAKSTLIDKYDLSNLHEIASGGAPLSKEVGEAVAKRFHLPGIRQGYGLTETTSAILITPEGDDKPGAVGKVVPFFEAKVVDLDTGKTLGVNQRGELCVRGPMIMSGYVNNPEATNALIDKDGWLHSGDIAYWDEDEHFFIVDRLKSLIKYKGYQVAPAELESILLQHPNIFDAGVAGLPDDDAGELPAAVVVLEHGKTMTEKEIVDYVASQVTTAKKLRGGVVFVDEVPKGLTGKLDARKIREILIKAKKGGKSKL
Chain of Voltage-gated inwardly rectifying potassium channel KCNH2 (Homo sapiens) (Q12809 whole entry, looked up): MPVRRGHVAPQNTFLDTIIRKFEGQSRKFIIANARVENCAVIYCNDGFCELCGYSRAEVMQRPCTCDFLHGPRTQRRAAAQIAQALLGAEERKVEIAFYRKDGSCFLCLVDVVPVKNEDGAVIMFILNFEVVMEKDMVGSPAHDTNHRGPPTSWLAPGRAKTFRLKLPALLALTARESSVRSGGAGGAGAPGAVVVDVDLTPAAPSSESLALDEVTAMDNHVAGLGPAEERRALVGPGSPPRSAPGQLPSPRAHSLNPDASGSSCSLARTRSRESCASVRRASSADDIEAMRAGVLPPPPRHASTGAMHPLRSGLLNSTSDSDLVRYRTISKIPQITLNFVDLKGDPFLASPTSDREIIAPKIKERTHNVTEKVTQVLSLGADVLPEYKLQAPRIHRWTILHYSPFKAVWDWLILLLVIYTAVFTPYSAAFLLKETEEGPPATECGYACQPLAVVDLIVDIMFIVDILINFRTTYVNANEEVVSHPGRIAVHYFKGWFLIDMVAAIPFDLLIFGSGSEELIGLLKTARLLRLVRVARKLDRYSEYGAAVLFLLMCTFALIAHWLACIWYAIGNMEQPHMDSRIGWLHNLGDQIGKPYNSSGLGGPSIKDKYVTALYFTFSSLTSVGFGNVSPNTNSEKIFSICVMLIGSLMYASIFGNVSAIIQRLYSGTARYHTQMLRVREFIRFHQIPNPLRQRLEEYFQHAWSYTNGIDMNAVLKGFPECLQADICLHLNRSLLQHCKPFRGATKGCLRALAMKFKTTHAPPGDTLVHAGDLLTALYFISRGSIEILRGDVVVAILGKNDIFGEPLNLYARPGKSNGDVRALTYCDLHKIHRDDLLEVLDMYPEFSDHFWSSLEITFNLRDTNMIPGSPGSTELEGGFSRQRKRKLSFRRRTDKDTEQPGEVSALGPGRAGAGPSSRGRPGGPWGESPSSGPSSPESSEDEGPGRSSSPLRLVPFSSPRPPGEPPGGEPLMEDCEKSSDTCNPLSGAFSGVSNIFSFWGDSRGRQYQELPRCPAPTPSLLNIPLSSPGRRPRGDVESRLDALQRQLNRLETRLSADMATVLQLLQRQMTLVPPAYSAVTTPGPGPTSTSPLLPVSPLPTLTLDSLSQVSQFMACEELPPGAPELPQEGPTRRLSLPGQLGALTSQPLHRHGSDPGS

Regarding `O=S(=O)(O)C(F)(F)C(F)(F)C(F)(F)C(F)(F)C(F)(F)C(F)(F)C(F)(F)C(F)(F)F`, in assay [1], the max response is -2.01% (inactive) and 4.02% (inactive). Moreover, the activity change % (negative = inhibition) in assay [2] is -0.756% (inactive).
In the case of `Nc1c(Cl)c(Cl)c(Cl)c(Cl)c1Cl`, in assay [1], the max response was -8.48% (inactive). In addition, in assay [2], the activity change % (negative = inhibition) was 17.1% (inactive).
Turning to `COCCOCCO`, in assay [1], the max response was -11.3% (inactive) and -22% (inactive). Also, the activity change % (negative = inhibition) in assay [2] was 1.33% (inactive) and -16.2% (inactive).
Take `C=CC(=O)NCNC(=O)C=C`: in assay [1], the max response is 10.7% (inactive) and -13.1% (inactive). Further, in assay [2], the activity change % (negative = inhibition) was -12.9% (inactive) and 1.41% (inactive). The Potency result in assay [3] was “inactive”.
For `OCCCBr`, the max response in assay [1] is -5.03% (inactive). Besides, the activity change % (negative = inhibition) in assay [2] is -1.82% (inactive). Besides, the Potency result in assay [3] and in assay [4] was “inactive” throughout.
On to `Nc1ccc([N+](=O)[O-])cc1`, for which the max response in assay [1] is -12.6% (inactive). Besides, the activity change % (negative = inhibition) in assay [2] is -27.9% (inactive). Moreover, the Potency entry in assay [3] and in assay [4] was “inactive” throughout.
In the case of `COc1ccc(C(c2ccc(OC)cc2)C(Cl)(Cl)Cl)cc1`, in assay [1], the max response was -30.1% (inactive) and -25% (inactive). The activity change % (negative = inhibition) in assay [2] was 0.506% (inactive) and -1.09% (inactive) and 26% (inactive). Besides, the Potency in assay [3] was 10 µM (active) and 22.4 µM (active).
For `COC(C)(C)CCCC(C)C/C=C/C(C)=C/C(=O)OC(C)C` (centres undefined), the max response in assay [1] was -11.7% (inactive) and -5.86% (inactive). Further, the activity change % (negative = inhibition) in assay [2] was -7.54% (inactive) and 20% (inactive). Further, the Potency result in assay [3], in assay [4], in assay [5] and in assay [6] was “inactive” throughout.
Regarding `CCCCOC(=O)c1ccccc1C(=O)OCc1ccccc1`, the max response in assay [1] is 2.44% (inactive) and -9.61% (inactive). Further, in assay [2], the activity change % (negative = inhibition) was 11.3% (inactive).
As to `O=[N+]([O-])c1cc([N+](=O)[O-])c2ccccc2c1`, in assay [1], the max response is 12.9% (inactive). For the same compound, in assay [2], the activity change % (negative = inhibition) is -11.2% (inactive).
As for `CCCN(CCC)c1c([N+](=O)[O-])cc(S(N)(=O)=O)cc1[N+](=O)[O-]`, in assay [1], the max response was 2.44% (inactive). The activity change % (negative = inhibition) in assay [2] is 0.13% (inactive).
In the case of `CCOCCOC(C)=O`, the max response in assay [1] was 11% (inactive). Besides, the activity change % (negative = inhibition) in assay [2] is 9.89% (inactive). The Potency result in assay [3] was “inactive”.
As for `O=C(Nc1ccccc1-c1ccc(Cl)cc1)c1cccnc1Cl`, in assay [1], the max response is -14.2% (inactive).
As for `CC(C)(C)C(O)C(Oc1ccc(Cl)cc1)n1cncn1` (centres undefined), the max response in assay [1] is -0.566% (inactive). Further, the activity change % (negative = inhibition) in assay [2] was -8.05% (inactive).
Consider `Nc1ccc(Sc2ccc(N)cc2)cc1`, for which the max response in assay [1] is 1.16% (inactive) and 6.78% (inactive). The activity change % (negative = inhibition) in assay [2] is -2.35% (inactive) and -11.2% (inactive). In addition, the Potency entry in assay [3] was “inactive”.
For the compound `CN(C)NC(=O)CCC(=O)O`, the max response in assay [1] was -0.551% (inactive) and 8.99% (inactive). Besides, the activity change % (negative = inhibition) in assay [2] was -3.38% (inactive). The Potency entry in assay [3] is “inactive”.
Regarding `O=C(O)C(Cl)Cl`, the max response in assay [1] was 4.75% (inactive) and -13.6% (inactive). Besides, the activity change % (negative = inhibition) in assay [2] is 0.759% (inactive) and 14.6% (inactive). Moreover, the Potency entry in assay [3], in assay [4] and in assay [5] was “inactive” in each case.
`CCO/N=C(\CC)C1=C(O)CC(c2c(C)cc(C)cc2C)CC1=O` (centres undefined): the max response in assay [1] was -5.84% (inactive). Besides, the activity change % (negative = inhibition) in assay [2] is 5.1% (inactive).
In the case of `O=C(O)CCCOc1ccc(Cl)cc1Cl`, the max response in assay [1] was -3.54% (inactive). Besides, in assay [2], the activity change % (negative = inhibition) is 12.5% (inactive).
With `CCCCC(CC)COC(=O)c1ccccc1C(=O)OCC(CC)CCCC` (centres undefined), the max response in assay [1] was 9.66% (inactive) and 2.99% (inactive). In addition, the activity change % (negative = inhibition) in assay [2] is -25.5% (inactive) and -4.42% (inactive). The Potency result in assay [3] and in assay [4] was “inactive” each time.
For the compound `O=S(=O)(c1ccc(Cl)cc1)c1ccc(Cl)cc1`, the max response in assay [1] was -23.5% (inactive) and -4.94% (inactive) and -14.2% (inactive). Besides, in assay [2], the activity change % (negative = inhibition) was 9.09% (inactive) and 5.78% (inactive) and 14.1% (inactive). The Potency in assay [3] was 44.7 µM (active). Also, in assay [4], the Potency result was “inactive”.
In the case of `c1cc2ccc3cccc4ccc(c1)c2c34`, the max response in assay [1] is 0.282% (inactive) and -8.73% (inactive). In addition, in assay [2], the activity change % (negative = inhibition) is 8.95% (inactive). Besides, the Potency entry in assay [3] and in assay [4] was “inactive” each time.
With `CN(C)[C@@H]1C(=O)C(C(N)=O)=C(O)[C@@]2(O)C(=O)C3=C(O)c4c(O)cccc4[C@@](C)(O)[C@H]3[C@H](O)[C@@H]12`, the max response in assay [1] is -9.03% (inactive) and -41.7% (inactive) and -15.3% (inactive). In assay [2], the activity change % (negative = inhibition) is 2.86% (inactive) and -5.16% (inactive) and -23.7% (inactive). In addition, the Potency result in assay [3], in assay [4], in assay [5] and in assay [6] was “inactive” each time.
On to `Nc1ccc(Cl)cc1`, for which the max response in assay [1] was -9.24% (inactive). In addition, in assay [2], the activity change % (negative = inhibition) was 5.44% (inactive). The Potency result in assay [3] and in assay [4] was “inactive” in each case.
On to `CC(C)Oc1cccc(NC(=O)c2ccccc2C(F)(F)F)c1`, for which the max response in assay [1] is -12.2% (inactive). Further, in assay [2], the activity change % (negative = inhibition) was -3.3% (inactive).
For `O=C(O)COc1nc(Cl)c(Cl)cc1Cl`, in that order: 6.2% (inactive) and 3.94% (inactive).
